# According to the supplement of paper PMC10849652:
# Targets with a hit are over-represented here; the source holds about 8,800 in all. About 0.5% of all pairs of compound and target were hits. Values without a mark were called inactive.
# Columns and labels:
# Assay in all cases: log2 fold change, soluble protein after heating vs DMSO (PISA); higher = thermal stabilisation; K562 lysate, 10 uM; active = over 0.2 and 3.5 SD of the protein, either way, in both replicates (recomputed)
# erlotinib = compound: C#Cc1cccc(Nc2ncnc3cc(OCCOC)c(OCCOC)cc23)c1 [erlotinib]
# How it was run: (§1)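 Quantification was by TMTpro 16plex LC-MS/MS with equalised channel sums, applied to the supernatant after 21,000xg for 90 min. Samples were crude K562 extract at 1 mg/mL protein in PBS pH 7.4 with 1 mM MgCl2, treated with 10 μM compound for 30 min, heated for 3 min across 48°C-58°C, pooled and brought to 0.5% NP-40 at 4°C. Values are log-two fold changes in thermal stability relative to solvent controls, from duplicates.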
# [1] = compound: C/C(=N\NC(=O)C1=CC(=CC=C1)S(=O)(=O)N2CCOCC2)/C3=C(C=CC(=C3)Cl)O
# How it was run: as §1
# [2] = compound: C1=CC(=CC=C1C2=NC3=C(N2)C=C(C=C3)C(=O)N)OC4=CC=C(C=C4)Cl
# How it was run: as §1
# [3] = compound: C1=CC2=C(C=CC(=C2)/C=C\3/C(=O)NC(=NCC4=CC=CS4)S3)N=C1
# How it was run: as §1
# [4] = compound: C1=CC2=NC=CN=C2C=C1/C=C/3\C(=O)NC(=O)S3
# How it was run: as §1
# [5] = compound: C1=CC=C(C=C1)C2=NC(=C(N2)C3=CC=NC=C3)C4=CC(=C(C=C4)Cl)O
# How it was run: as §1
# [6] = compound: C1=CC=C2C(=C1)C3=NNC4=CC=CC(=C43)C2=O
# How it was run: as §1
# [7] = compound: C1CCN(C1)C(=O)NC2=CC=CC(=C2)NC3=NC=C(C(=N3)NCCC4=CN=CN4)Br
# How it was run: as §1
# [8] = compound: C1CN(CCC1(CC2=CC=C(C=C2)Cl)N)C3=NC=NC4=C3C=CN4
# How it was run: as §1
# IRAK-1-4 Inhibitor I = compound: C1COCCN1CCN2C3=CC=CC=C3N=C2NC(=O)C4=CC(=CC=C4)[N+](=O)[O-] [IRAK-1-4 Inhibitor I]
# How it was run: as §1
# Sequence of UniProt Q99963 (Q99963 whole entry, looked up): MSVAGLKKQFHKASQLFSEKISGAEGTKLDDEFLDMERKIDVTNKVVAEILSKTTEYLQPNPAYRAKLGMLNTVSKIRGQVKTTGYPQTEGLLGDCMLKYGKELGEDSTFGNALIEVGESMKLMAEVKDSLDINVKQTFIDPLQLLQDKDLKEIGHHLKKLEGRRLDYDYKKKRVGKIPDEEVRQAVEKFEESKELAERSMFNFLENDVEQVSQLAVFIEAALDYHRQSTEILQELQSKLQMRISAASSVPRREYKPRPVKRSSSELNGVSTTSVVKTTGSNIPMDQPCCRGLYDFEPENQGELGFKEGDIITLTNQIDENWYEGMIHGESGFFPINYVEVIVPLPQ
# Sequence of UniProt Q9HBR0 (Q9HBR0 whole entry, looked up): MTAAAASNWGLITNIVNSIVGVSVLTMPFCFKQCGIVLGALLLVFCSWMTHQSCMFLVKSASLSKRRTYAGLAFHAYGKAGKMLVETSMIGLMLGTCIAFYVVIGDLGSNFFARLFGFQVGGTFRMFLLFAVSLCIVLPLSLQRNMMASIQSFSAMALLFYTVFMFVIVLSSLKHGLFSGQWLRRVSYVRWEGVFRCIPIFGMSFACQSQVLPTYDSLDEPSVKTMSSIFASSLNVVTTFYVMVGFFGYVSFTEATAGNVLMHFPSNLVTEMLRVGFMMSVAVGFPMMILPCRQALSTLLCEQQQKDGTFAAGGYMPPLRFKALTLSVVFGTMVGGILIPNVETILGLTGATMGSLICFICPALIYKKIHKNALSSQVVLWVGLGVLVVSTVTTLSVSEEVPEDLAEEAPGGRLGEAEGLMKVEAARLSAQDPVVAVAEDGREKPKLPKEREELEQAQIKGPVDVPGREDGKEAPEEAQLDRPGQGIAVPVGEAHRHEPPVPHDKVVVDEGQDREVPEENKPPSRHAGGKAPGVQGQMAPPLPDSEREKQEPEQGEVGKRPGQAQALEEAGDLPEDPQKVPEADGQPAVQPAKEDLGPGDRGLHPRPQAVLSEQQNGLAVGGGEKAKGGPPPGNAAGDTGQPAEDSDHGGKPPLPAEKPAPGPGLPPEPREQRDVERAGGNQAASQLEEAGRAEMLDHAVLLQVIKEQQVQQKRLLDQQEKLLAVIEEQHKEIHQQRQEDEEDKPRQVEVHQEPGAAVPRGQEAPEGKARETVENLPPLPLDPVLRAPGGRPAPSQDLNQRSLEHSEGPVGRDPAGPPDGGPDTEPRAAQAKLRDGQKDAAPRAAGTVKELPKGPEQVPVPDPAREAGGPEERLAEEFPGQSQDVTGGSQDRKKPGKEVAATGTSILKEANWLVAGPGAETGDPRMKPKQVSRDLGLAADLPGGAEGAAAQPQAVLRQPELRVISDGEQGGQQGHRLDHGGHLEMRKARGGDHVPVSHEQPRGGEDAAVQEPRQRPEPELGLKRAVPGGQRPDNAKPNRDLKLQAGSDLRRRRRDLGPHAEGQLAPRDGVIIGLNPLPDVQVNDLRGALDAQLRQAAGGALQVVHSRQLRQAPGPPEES
# Sequence of UniProt Q15022 (Q15022 whole entry, looked up): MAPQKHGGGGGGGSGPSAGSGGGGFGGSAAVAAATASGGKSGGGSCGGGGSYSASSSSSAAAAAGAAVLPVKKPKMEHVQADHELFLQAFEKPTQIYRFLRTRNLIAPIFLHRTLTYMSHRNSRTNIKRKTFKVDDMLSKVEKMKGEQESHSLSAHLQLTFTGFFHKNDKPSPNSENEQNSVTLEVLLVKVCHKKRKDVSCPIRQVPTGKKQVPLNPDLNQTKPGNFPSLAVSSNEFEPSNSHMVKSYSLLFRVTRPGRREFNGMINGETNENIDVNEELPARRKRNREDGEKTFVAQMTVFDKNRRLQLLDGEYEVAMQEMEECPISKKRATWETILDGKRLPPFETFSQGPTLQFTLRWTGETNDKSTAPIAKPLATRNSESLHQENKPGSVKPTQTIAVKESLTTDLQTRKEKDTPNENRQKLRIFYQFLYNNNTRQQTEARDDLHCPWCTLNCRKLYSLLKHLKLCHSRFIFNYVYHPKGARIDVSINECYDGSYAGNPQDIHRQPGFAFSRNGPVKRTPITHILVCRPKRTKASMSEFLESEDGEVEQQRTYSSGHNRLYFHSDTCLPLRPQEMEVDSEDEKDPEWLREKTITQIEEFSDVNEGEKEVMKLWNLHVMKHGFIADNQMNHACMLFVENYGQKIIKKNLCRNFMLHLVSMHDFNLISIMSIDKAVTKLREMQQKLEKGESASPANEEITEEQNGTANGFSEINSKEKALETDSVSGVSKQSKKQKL
# Sequence of UniProt Q8N1F8 (Q8N1F8 whole entry, looked up): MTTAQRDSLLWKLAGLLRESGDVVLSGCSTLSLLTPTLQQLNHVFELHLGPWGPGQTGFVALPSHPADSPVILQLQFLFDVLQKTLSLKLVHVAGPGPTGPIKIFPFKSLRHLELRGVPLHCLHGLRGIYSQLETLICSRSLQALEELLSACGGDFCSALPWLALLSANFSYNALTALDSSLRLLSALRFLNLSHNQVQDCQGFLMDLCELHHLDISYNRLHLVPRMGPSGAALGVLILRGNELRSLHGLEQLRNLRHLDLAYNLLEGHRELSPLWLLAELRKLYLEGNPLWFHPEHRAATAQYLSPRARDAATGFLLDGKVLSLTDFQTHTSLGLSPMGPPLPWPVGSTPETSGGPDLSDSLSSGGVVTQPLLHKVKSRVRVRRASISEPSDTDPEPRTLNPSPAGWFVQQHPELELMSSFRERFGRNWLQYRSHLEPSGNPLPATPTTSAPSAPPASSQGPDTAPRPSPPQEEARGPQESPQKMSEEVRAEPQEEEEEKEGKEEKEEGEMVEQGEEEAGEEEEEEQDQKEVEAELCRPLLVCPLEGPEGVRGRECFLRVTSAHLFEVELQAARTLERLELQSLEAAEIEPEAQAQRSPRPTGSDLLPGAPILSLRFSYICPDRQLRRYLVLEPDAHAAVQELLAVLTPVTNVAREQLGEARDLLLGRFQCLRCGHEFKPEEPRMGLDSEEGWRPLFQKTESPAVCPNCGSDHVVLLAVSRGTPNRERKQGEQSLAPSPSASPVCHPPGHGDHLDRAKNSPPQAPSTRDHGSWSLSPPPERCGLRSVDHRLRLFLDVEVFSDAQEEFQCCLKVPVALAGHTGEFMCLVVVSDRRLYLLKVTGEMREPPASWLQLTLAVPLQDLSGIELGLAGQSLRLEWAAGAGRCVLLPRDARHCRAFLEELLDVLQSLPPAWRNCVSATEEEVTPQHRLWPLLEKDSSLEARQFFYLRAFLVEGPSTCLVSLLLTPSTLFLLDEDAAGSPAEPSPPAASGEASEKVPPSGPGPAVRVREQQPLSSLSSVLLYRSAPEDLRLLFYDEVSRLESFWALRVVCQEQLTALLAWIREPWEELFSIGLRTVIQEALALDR
# Sequence of UniProt Q9UHW9 (Q9UHW9 whole entry, looked up): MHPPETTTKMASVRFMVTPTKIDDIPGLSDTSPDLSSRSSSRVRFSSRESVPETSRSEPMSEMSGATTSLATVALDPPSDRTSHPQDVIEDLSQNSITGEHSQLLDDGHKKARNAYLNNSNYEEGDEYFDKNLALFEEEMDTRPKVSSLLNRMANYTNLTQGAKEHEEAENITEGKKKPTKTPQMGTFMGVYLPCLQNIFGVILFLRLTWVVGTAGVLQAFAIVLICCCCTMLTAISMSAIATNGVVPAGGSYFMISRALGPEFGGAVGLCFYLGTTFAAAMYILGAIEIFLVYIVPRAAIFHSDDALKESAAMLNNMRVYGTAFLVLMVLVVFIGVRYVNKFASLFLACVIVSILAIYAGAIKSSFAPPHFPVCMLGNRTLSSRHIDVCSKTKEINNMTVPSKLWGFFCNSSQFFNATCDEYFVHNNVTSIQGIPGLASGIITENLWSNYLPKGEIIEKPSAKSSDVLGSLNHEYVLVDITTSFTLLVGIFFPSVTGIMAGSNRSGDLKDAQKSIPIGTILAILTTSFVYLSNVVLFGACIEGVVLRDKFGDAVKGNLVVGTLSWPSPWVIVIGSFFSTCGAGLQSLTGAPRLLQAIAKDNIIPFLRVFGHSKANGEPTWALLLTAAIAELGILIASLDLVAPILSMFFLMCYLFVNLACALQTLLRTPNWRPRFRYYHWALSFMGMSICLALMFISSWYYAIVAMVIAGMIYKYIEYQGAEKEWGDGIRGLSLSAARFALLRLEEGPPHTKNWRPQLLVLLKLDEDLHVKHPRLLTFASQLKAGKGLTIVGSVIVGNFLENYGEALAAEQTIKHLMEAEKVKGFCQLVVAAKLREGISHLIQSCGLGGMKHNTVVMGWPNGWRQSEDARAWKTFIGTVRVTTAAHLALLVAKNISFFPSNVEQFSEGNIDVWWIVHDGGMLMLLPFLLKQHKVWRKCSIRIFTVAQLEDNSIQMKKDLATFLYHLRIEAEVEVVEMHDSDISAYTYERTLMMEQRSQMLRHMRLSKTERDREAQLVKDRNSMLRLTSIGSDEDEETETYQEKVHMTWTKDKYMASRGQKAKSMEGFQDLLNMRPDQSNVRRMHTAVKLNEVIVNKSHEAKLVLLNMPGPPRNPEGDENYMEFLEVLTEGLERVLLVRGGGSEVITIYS
# Sequence of UniProt Q6NXT4 (Q6NXT4 whole entry, looked up): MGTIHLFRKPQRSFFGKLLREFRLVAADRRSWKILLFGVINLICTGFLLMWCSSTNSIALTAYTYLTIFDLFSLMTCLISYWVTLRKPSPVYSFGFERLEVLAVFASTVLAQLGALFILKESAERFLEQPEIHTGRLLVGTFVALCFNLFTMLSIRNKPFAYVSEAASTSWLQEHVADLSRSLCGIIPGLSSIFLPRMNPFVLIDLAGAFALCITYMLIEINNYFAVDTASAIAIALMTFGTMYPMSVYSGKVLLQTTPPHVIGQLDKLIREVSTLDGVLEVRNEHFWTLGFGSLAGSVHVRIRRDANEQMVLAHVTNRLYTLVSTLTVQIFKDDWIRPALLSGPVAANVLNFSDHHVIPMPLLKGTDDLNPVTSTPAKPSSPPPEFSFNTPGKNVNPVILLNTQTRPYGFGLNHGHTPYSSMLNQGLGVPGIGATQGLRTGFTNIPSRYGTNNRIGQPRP
# Sequence of UniProt Q8NHG7 (Q8NHG7 whole entry, looked up): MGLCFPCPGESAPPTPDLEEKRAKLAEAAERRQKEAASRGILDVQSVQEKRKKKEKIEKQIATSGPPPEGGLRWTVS
Target,log2 fold change (erlotinib),log2 fold change [1],log2 fold change [2],log2 fold change [3],log2 fold change [4],log2 fold change [5],log2 fold change [6],log2 fold change [7],log2 fold change [8],log2 fold change (IRAK-1-4 Inhibitor I)
SMIM8 (UniProt Q96KF7),-0.057,0.005,0.028,0.004,-0.004,-0.137,0.028,0.026,0,0.058
SLC38A1 (UniProt Q9H2H9),-0.01,-0.029,0.056,0.007,0.01,0.039,-0.061,-0.027,0.026,0.053
SMG7 (UniProt Q92540),0.007,-0.03,-0.022,-0.058,-0.066,-0.047,-0.032,-0.077,-0.01,-0.011
SLC38A10 (UniProt Q9HBR0),0.007,-0.128,-0.006,-0.065,-0.009,0.02,-0.127,0,0.016,0.047
SRSF9 (UniProt Q13242),0.027,0.263 (active),0.007,0.077,0.052,-0.01,0.097,0.072,0.007,0.012
SLC20A1 (UniProt Q8WUM9),0.032,0.059,0.089,-0.097,0.005,0.02,0.085,0.069,0.214,0.05
SSX5 isoform 2 (UniProt O60225),-0.302,0.12,-0.142,0.195,-0.125,0.043,-0.027,0.23,-0.219,0.007
STK38 (UniProt Q15208),-0.018,-0.029,-0.063,-0.005,0.038,0.029,0.176,-0.002,0.055,-0.006
SVIP (UniProt Q8NHG7),0.037,0.013,-0.004,-0.007,0.001,0.041,-0.012,0.107,0.057,0.001
SNUPN (UniProt O95149),-0.048,-0.116,0.3,0.024,0.035,0.069,0.009,0.02,-0.039,-0.001
SPHK1 isoform 2 (UniProt Q9NYA1),-0.055,-0.462,-0.059,0.038,0.034,-0.097,-0.066,0.016,0.038,0.018
SLC12A6 (UniProt Q9UHW9),-0.014,-0.073,-0.047,0.013,-0.006,-0.028,-0.01,-0.024,0.068,-0.01
SLC30A6 isoform 2 (UniProt Q6NXT4),-0.014,0.031,-0.012,-0.08,0.069,0.008,-0.212,-0.005,-0.059,0
SHCBP1 (UniProt Q8NEM2),0.034,0.01,-0.035,-0.023,0.007,0.032,0.005,0.014,-0.014,0.018
SHKBP1 (UniProt Q8TBC3),-0.005,-0.064,0.058,0.004,0.011,0.01,-0.018,0.076,0.189,0.022
SMG6 (UniProt Q86US8),-0.038,0.026,0.012,0.009,0.021,0,-0.092,-0.04,-0.005,0.026
SLC27A4 (UniProt Q6P1M0),0.022,0.01,-0.023,0.052,0.063,-0.009,0.041,0.015,0.084,-0.003
SNRPF (UniProt P62306),-0.029,-0.07,0.081,-0.017,-0.065,0.028,-0.034,-0.018,0.001,0.007
SUZ12 (UniProt Q15022),0.024,-0.077,-0.018,0.007,0.004,0.034,-0.079,-0.038,-0.021,0.02
SLC11A2 isoform 3 (UniProt P49281),-0.005,-0.041,-0.009,-0.013,0,0.011,0.046,-0.004,0.026,0.024
TAF6L (UniProt Q9Y6J9),-0.013,0.174,-0.077,0.005,0.025,0.055,0.055,0.022,-0.104,0.051
SH3GL3 isoform 3 (UniProt Q99963),-0.023,-0.014,-0.002,-0.054,-0.053,-0.108,-0.133,0.054,-0.06,-0.124
STK24 (UniProt B4DR80),0.019,0.02,0.018,-0.04,-0.003,-0.004,0.198,0.045,0.013,-0.007
TARDBP (UniProt Q13148),-0.017,-0.092,0.018,0.004,0.09,-0.133,-0.036,-0.065,0.032,0.048
STK11IP (UniProt Q8N1F8),0.015,0.008,-0.002,-0.071,0.007,-0.007,0.025,-0.029,0.033,0.053
"SNX6, A0A0A0MRI2",0.012,0.056,-0.029,0.04,-0.028,0.013,-0.073,0.024,-0.047,-0.013
SRSF7 (UniProt Q16629),0.019,-0.068,-0.043,0.002,-0.066,-0.02,-0.016,0.032,0.008,-0.03
SLC19A1 (UniProt P41440),-0.032,-0.024,0.049,-0.04,-0.025,-0.001,-0.017,-0.023,0.023,0.033
SYNRG (UniProt Q9UMZ2),0.029,-0.037,0.078,0.015,-0.012,-0.019,-0.01,-0.004,0.021,0.016
SSU72 (UniProt Q9NP77),-0.067,0.057,-0.071,-0.064,-0.003,0.07,0.005,0.029,0,0.001
